Screens as filed in PubChem BioAssay.
ELG1 repair inh = inhibitors of ELG1-dependent DNA repair in HEK293T cells; actives 2.3% (n = 330,000); Potency, µM (doses to about 46.1 µM), for the others: at the highest dose activity change, negative = inhibition, hits mostly inhibitors; HEK293T ELG1-luciferase reporter, luminescence, 16 h; DNA damage induced by 5-fluorouridine; note: nearly all actives have a fitted effect of over 55% in size
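Luminescence from the luciferase reporter, measured 30 min after ONE-Glo reagent at room temperature, was the read-out. Beforehand, 2,000 cells per well were exposed for 16 hr at 37 °C to 5-fluorouridine together with compound or vehicle.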
DT40 TDP1 CPT = growth inhibition of DT40 Tdp1-/-;hTDP1 cells with camptothecin (screen for TDP1 inhibitors). chicken DT40 Tdp1-/-;hTDP1 cells + 20 nM CPT, ATP luminescence, 48 h. Potency, µM (highest dose often 46.2 µM), for inactives: top-dose activity change, negative = growth inhibition, most hits filed as inhibitors. actives 12% (n = 420,000). AID 686979; note: nearly all actives have a fitted effect of over 55% in size
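Chicken DT40 Tdp1-/- cells complemented with human TDP1, 400 cells/well, exposed to compounds plus 20 nM camptothecin for at least 48 h at 37 C; viability read as ATP content by CellTiter-Glo luminescence.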
RORg inh = blocks mouse ROR gamma transcriptional activity; P51450; Drosophila S2 Gal4-RORgamma UAS-luciferase reporter, 20 h; Potency, µM (titrated, usually from 53.6 µM), for the others: at the highest dose activity change, negative = inhibition, most hits filed as inhibitors; actives 5.4% (n = 310,000); note: nearly all actives have a fitted effect of over 60% in size
Target sequence (P51450 whole entry, looked up, the tested form may be a part): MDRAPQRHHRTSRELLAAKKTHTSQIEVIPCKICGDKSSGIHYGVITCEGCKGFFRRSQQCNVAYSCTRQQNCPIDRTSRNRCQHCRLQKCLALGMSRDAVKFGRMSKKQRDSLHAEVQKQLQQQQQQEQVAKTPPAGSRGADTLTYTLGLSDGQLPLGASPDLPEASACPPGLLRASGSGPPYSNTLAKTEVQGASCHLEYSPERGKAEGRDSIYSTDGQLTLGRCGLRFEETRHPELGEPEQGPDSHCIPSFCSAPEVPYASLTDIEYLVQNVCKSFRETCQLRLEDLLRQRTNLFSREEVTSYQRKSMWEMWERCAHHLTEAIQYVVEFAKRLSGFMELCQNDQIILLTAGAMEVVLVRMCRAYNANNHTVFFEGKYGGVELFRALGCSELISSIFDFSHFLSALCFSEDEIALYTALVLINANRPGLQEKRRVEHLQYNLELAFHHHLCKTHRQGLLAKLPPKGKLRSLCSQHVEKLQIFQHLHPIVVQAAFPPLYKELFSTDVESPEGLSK
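Luminescence from a UAS-regulated Photinus luciferase reporter in stably transfected Drosophila Schneider cells is measured; decreased signal marks ROR gamma inhibition. Fusion expression is induced by 700 uM copper sulfate for 20 hr.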
ALOX12 inh = inhibitors of human 12S-lipoxygenase ALOX12. P18054. purified 12hLO, xylenol orange hydroperoxide absorbance. Potency, µM (highest dose often 108 µM), without a hit: at the top dose activity change, negative = inhibition, most hits filed as inhibitors. actives 1.1% (n = 580,000)
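Hydroperoxide product was detected by ferrous iron/xylenol orange as the 573 to 405 nm absorbance ratio. Arachidonic acid at 40 uM (final) was turned over for 30 min at room temperature by 150 nM human 12hLO, pH 7.0 Hepes buffer, after 15 min compound preincubation.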
TDP1 cell noCPT = qHTS for Inhibitors of human tyrosyl-DNA phosphodiesterase 1 (TDP1): qHTS in cells in absence of CPT; DT40 Tdp1-/- hTDP1 cells, no CPT, ATP luminescence, 48 h; Potency, µM (series often up to 46.2 µM), without a hit: top-dose activity change, negative = growth inhibition, actives largely listed as inhibitors; actives 15% (n = 420,000); AID 686978, 2013; note: nearly all actives have a fitted effect of over 55% in size
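Luminescent ATP content (CellTiter-Glo) served as the growth readout. Knockout chicken DT40 cells expressing human TDP1 were exposed to compounds without camptothecin for a minimum 48 hr at 37 °C.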
VP16 counter = counter-screen for ROR gamma inhibitors: Gal4-VP16 reporter. Potency, µM (series often up to 53.6 µM), without a hit: at the highest dose activity, negative = inhibition, hits mostly inhibitors. actives 3.5% (n = 310,000). Drosophila S2 Gal4-VP16 UAS-luciferase, luminescence, 20 h. AID 2546;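 note: Gal4-VP16 expression switched on by copper sulfate through the metallothionein promoter; nearly all actives have a fitted effect of over 50% in size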
Active calls of the source: *; ? = inconclusive; . = not tested or not shown; [ ] = another dose, or the depositor's remark. Shown are actives, neighbours in structure and some others; about 15% of the full set was active somewhere. Calls come from the whole dose curve; as a rule, active = well fitted curve in the direction sought with a large enough effect; inconclusive = small, poorly fitted or top-dose-only effect, or another doubt; inactive = no such curve, though single readings can be large; an effect the other way counts as inactive or inconclusive. % is set by controls: 0 for no effect and ±100 for the full control effect; potency is the fitted concentration of half-maximal effect.

SMILES	ELG1 repair inh	DT40 TDP1 CPT	RORg inh	ALOX12 inh	TDP1 cell noCPT	VP16 counter
CCOC(=O)c1cccc(Nc2nc(C)cc(C)n2)c1	?	3%	8%	?	-5%	24%
Cc1ccc(NC(=O)c2nnc(SCC(=O)NCCC(C)C)s2)cc1	.	.	.	-48%	.	.
Cc1ccnc(Nc2nc3ccccc3o2)n1	?	?	4.5µM*	-5%	21µM*	7.9µM*
COc1ccc(CNC(=O)c2sc(=O)n(Cc3cc(C(C)=O)ccc3OC)c2C)cc1	.	23µM*	.	-2%	13µM*	.
CCCc1nnc(C[C@@H]2C[C@@H](C(C)C)[C@H](CN3CCN(C(C)=O)CC3)C=C2C)o1	.	.	.	12%[176 µM]	.	.
COc1ccc(OC)c(NC(=O)C2(C)CCN2CCc2ccccc2)c1 (configuration not stated)	.	23µM*	.	10%	16µM*	.
N#CCN1C(=S)N=C(Nc2cccc(Cl)c2)C12CCCCC2	9%	-12%	2.8µM*	-4%	-28%	?
CCOC(=O)C1=CCC(c2ccc(N(CC)CC)cc2)N(S(=O)(=O)c2ccc(C)cc2)C1c1ccc([N+](=O)[O-])cc1 (configuration not stated)	.	7.3µM*	.	13%	6.5µM*	.
CCCCCC(=O)Nc1nc2c(s1)C[C@@H]1[C@](C)(CO)[C@H](O)CC[C@@]1(C)[C@@H]2CC(=O)NCCOC	.	.	.	2%	.	.
CCC(c1nnnn1C(C)(C)C)N1CCN(c2cc(Cl)ccc2C)CC1 (configuration not stated)	?	?	25%	0%	16µM*	4%
O=C(OCn1ncc(Br)c(Br)c1=O)c1ccccc1Cl	?	1.2µM*	6.3µM*	.	1.5µM*	5.6µM*
NNC(=O)C(=O)/C=C1\NC2(CCCC2)Cc2ccccc21	?	0%	1%	455%	-3%	3%
O=C(CCC1CCCC1)NCC12CC3CC(CC(C3)C1)C2	.	.	.	-46%	.	.
O=C(Cc1n[nH]c(=O)c2ccccc12)NC1CCCc2c1[nH]c1ccccc21 (configuration not stated)	.	.	.	45µM*	.	.
O=C(Nc1ccccc1O)C(c1ccccc1)c1ccccc1	4.6µM*	?	?	-38%	7.3µM*	16µM*
FC(F)(F)C1=Nc2cccc3cccc(c23)N1	12%	4.1µM*	.	?	4.6µM*	.
CCCC(C)NC(=O)c1ccc(OC)c(S(=O)(=O)NCC)c1 (configuration not stated)	.	.	.	24%	.	.
CCOC(=O)C1CCCN(C(=S)Nc2cc(C)cc(C)c2)C1 (configuration not stated)	-6%	-4%	11µM*	-19%	5%	?
CC(=O)C1=C(c2ccc(Cl)cc2)N(C(C)=O)n2c(nnc2C2CCCCC2)S1	.	13µM*	.	?	?	.
C/C=C/C(=O)N1c2ccc(C)cc2C(C)=CC1(C)C	4%	?	-18%	-4%	?	-7%
CC(C)(C)c1ccc(S(=O)(=O)/C=C/C#N)cc1	.	0.79µM*	.	.	0.56µM*	.
CCOc1ccccc1NC(=O)CCc1c(C)nc2cc(-c3ccccc3)nn2c1C	.	18µM*	.	-4%	12µM*	.
Cc1cc(=O)[nH]c(SCC(=O)c2ccc(C(C)C)cc2)n1	?	-26%	1.1µM*	?	18µM*	?
CCC(C)C(=O)NCCc1ccccn1 (configuration not stated)	.	.	.	-14%	.	.
O=C(O)c1ccccc1NC(=O)c1cc2ccccc2oc1=O	?	?	13µM*	-8%	?	?
SMILES	ELG1 repair inh	DT40 TDP1 CPT	RORg inh	ALOX12 inh	TDP1 cell noCPT	VP16 counter
Cc1ccc(CNC(=O)CCCn2c(=O)c3ccccc3n(Cc3ccccc3C)c2=O)cc1	.	?	.	0%	?	.
NCCOc1ccc(C23CC4CC(CC(C4)C2)C3)cc1	?	3.7µM*	?	?	3.7µM*	?
COc1cccc(Cn2c(=O)n(CC3CCC(C(=O)N4CCOCC4)CC3)c(=O)c3sccc32)c1 (configuration not stated)	.	?	.	0%	21µM*	.
COc1ccc2cc(-c3[nH]ncc3CN3CCCCO3)ccc2c1	?	?	-20%	-1%	?	32%
Fc1ccc(-c2cnc(COc3ccc(Cl)cc3)o2)cc1	.	.	.	14µM*	.	.
Cc1ccc(Cn2c(=O)n(C)c(=O)c3sccc32)cc1	5%	?	?	5%	?	?
C=CCn1c(SCC(=O)c2[nH]c(C)c(C(=O)OCC)c2C)nc2scc(-c3ccc(OC)c(OC)c3)c2c1=O	-11%	15µM*	10µM*	-20%	13µM*	10µM*
CCOC(=O)c1ccc(NC(=O)c2nc[nH]c2C(=O)N[C@@H](CC(C)C)C(=O)OC(C)(C)C)cc1	-19%	?	2.5µM*	7%	?	6.3µM*
Cc1occc1C(=O)N1CC(F)(F)C[C@H]1c1nc(C2CC2)no1	.	.	.	0%	.	.
O=C(O)c1cccnc1Sc1ccc(F)cc1	.	.	.	-4%	.	.
COC(=O)c1c(NC(=O)c2ccc(S(=O)(=O)N3CCCCC3)cc2)sc2c1CCN(C)C2	.	4.6µM*	.	?	4.6µM*	.
COc1ccccc1NS(=O)(=O)c1cc(C(=O)N2CCCCCC2)ccc1C	-8%	-25%	.	3%	?	.
CC1CC(C)CN(C2CCCCC2NS(=O)(=O)c2ccc(Cl)cc2)C1 (configuration not stated)	-7%	?	3%	1%	23µM*	-2%
COc1ccc(C2CC(C(F)(F)F)n3ncc(C(=O)Nc4cccc(O)c4)c3N2)cc1OC (configuration not stated)	15µM*	-15%	20%	0%	?	?
COc1ccc(CC(=O)OC(C)C(=O)c2ccc(C)cc2)cc1Br (configuration not stated)	.	.	.	-3%	.	.
CSc1cccc(NC(=S)NC(=O)c2cccnc2)c1	1%	-26%	10µM*	6%	-19%	11µM*
COC(=O)C1(C)CCCC2(C)c3cc(OC)ccc3C(=O)C(Br)C12 (configuration not stated)	.	12µM*	.	-26%	6.5µM*	.
COc1cccc(CN2CCN(Cc3cccc(Oc4ccccc4)c3)CC2)c1OC	-5%	?	7%	?	-26%	-3%
